# ZTA counter: ZTA (EBV) inhibition in EBNA-1 counter-screen; AID 2234; P03206; 0.15% of 320,000 active; inhibition, % at 11 µM; ZTA-DNA binding, fluorescence polarization; in the data active = inhibition above about 33%
# EBNA-1 inh: blocks EBNA-1 binding to DNA; 0.34% of 300,000 active; inhibition, % at 14.8 µM; EBNA-1 DNA binding, fluorescence polarization; in the data active = inhibition above about 28%
# TPT1 inhibitor: blocks Candida albicans tRNA 2'-phosphotransferase; 0.81% of 300,000 active; recombinant caTPT1, FP RNA substrate dephosphorylation; inhibition, % at 5 µM; AID 1962;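 active = inhibition above the mean of all tested compounds plus 3 SD, set per screening campaign, cut at about 24% in these data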;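 note: plate controls were DMSO alone for no effect and ferristatin control at 100 nM for full effect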
# dFosB act: activators of mouse delta FosB homodimer | activation, % at 25 µM | purified delta FosB, TAMRA-CDK5 oligo fluorescence polarization; percent of positive-control signal above neutral wells | 0.99% of 340,000 active | AID 493131;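 active = mean activation above about 17%, with every replicate also reaching it, limit read from the data, passing the limit was not always enough; inconclusive = only one of the two conditions met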
# Rpn11 inh: inhibitors of human proteasome Rpn11 | O00487 | inhibition, % at 20 µM | AID 588493 | human 26S proteasome, Ub4-pepOG fluorescence polarization; 20S core pre-blocked with epoxomicin | 0.59% of 360,000 active;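 active = inhibition at 20 µM, scaled to each plate's controls, above about 33%, limit read from the data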
# NR3A LBD binder: modulators (binders) of human NR3A ligand-binding domain. NR3A LBD differential scanning fluorimetry, Tm shift; 0% = protein alone, 100% = glycine-bound protein. Tm shift relative to glycine control, % at 25 µM. AID 1259313. 2.5% of 340,000 active;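 active = melting temperature shift of at least 10% of the positive control shift, at one fixed dose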
# Rpn11 inh conf: confirmation of human proteasome Rpn11 inhibitors | shares compounds with Rpn11 inh | purified human 26S proteasome, Ub4-pepOG fluorescence polarization; proteasome pretreated with epoxomicin | AID 602318 | 29% of 1,900 active | inhibition, % at 20 µM
# MMP-2 counter: MMP-2 (human) inhibition counter-screen; 4% of 1,900 active; shares compounds with Rpn11 inh; recombinant MMP-2, FRET peptide cleavage fluorescence; inhibition, % at 20 µM;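 note: human MMP-2 activated beforehand with APMA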
# Thrombin FP: thrombin (bovine) inhibition counter-screen. inhibition, % at 20 µM. shares compounds with Rpn11 inh. bovine thrombin cleavage of Ub4-pepOG, fluorescence polarization. AID 602333. 13% of 1,900 active;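 active = mean inhibition at least 40% at 20 µM, or signal 3 deviations below plate average, so some actives read negative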;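 note: plate controls were thrombin with DMSO for no effect and buffer wells lacking thrombin for full effect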
# Target sequence (P00735 whole entry, looked up): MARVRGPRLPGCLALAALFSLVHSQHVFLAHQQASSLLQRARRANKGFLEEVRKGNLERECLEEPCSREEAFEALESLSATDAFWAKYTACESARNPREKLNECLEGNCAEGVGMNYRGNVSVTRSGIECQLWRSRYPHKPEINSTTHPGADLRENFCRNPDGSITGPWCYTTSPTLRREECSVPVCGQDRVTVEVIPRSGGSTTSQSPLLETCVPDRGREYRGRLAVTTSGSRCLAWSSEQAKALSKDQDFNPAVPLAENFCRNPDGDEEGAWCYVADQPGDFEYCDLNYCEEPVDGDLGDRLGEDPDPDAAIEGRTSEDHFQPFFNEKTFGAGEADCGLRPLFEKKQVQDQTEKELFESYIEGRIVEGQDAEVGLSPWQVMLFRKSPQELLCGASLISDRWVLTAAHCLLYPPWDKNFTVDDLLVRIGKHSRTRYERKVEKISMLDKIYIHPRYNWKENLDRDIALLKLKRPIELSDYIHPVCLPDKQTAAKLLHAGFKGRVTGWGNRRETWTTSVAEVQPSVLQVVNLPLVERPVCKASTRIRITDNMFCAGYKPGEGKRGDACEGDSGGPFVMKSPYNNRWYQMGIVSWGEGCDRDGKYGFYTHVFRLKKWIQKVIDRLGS
# * marks the source's active call; other numbers are inactive results; ? = inconclusive; . = not tested or not shown; + = active, no number. Only some compounds are listed: those with a hit (about 4.5% of all), similar ones and a draw of the others. Cut-off read from the data, not from the text of the source, unless noted: active = inhibition above about 40%; inactive = the rest.
SMILES,ZTA counter,EBNA-1 inh,TPT1 inhibitor,dFosB act,Rpn11 inh,NR3A LBD binder,Rpn11 inh conf,MMP-2 counter,Thrombin FP
O=C(Nc1ccc(N2CCCC2)cc1)c1cc2ccccc2o1,6.3,-20.7,2.3,9.7,69.0*,-1.8,22.7,6.2,0.0
FC(F)(F)c1cccc(NC(=S)Nc2ccc(Cl)c(Cl)c2)c1,-8.9,-4.5,0.8,-2.0,36.8*,19.5*,-8.0,21.0,-24.1
Cc1cc(C)c(C)c(S(=O)(=O)NCC(=O)NCC2CCCCC2)c1C,-10.9,-7.9,2.0,-9.6,10.6,-0.8,.,.,.
CCOC(=O)c1c(C)[nH]c(C(=O)OCC(=O)N(CC(C)C)c2c(N)n(Cc3ccccc3)c(=O)[nH]c2=O)c1C,-16.2,12.2,14.7,-14.2,60.2*,-0.9,103.8*,-1.0,68.5*
CSc1ccccc1NC(=O)Nc1cccc(Cl)c1C,-0.1,1.7,-2.8,6.0,-3.8,-2.1,.,.,.
Cc1cccc(N2CCN(S(=O)(=O)c3cc4c(cc3Cl)NC(=O)CO4)CC2)c1C,-8.8,-4.1,-2.9,-2.3,43.7*,-1.2,37.9,-17.8,17.9
CCNc1nc(Nc2ccc(C)c(Cl)c2)c2cnn(C)c2n1,11.3,-6.4,1.0,-10.7,-0.3,-2.2,.,.,.
CCOC(=O)c1nnn2c1nc(Nc1cccc(C(F)(F)F)c1)c1ccccc12,10.2,3.5,-2.3,.,63.9*,7.5,6.5,-8.3,0.5
O=C(O)C(Cc1ccccc1)N1C(=O)/C(=C/c2cccc3ccccc23)SC1=S (stereo unspecified),19.2,8.4,-2.1,.,.,.,.,.,.
O=c1ccc(NS(=O)(=O)c2ccccc2)cn1Cc1ccc(Cl)c(Cl)c1,-5.4,-4.0,2.5,-19.1,35.7*,-9.7,20.0,28.1,3.2
CCCCCCCCCCOC(=O)Cn1c(COc2cccc(C)c2)[n+](C)c2ccccc21,9.6,-0.2,3.6,?,40.4*,0.3,8.7,-3.0,-32.6
Cc1cc(C)cc(-n2c(C)cc(/C=C3\C(=N)N4N=C(CC(C)C)SC4=NC3=O)c2C)c1,-1.7,-2.8,0.8,-19.2,20.0,-4.8,.,.,.
O=C(NCc1cccc(F)c1)C1CCC(=O)N(C2CC2)C1 (stereo unspecified),-9.6,8.2,-4.3,1.7,0.4,-0.8,.,.,.
ON=C1c2ccccc2-c2ccc(Br)cc21,.,.,.,-12.7,2.2,-13.5,.,.,.
O=C(N/N=C/c1cc(Cl)cc([N+](=O)[O-])c1O)c1ccccc1NS(=O)(=O)c1cccs1,-4.2,-9.4,1.5,-7.1,41.2*,5.5,129.1*,-20.2,-1.4
CC(=O)Oc1ccc(CCC(C)OC(C)=O)cc1 (stereo unspecified),-18.6,-14.7,-2.0,2.6,57.5*,-6.3,-14.4,-0.4,-11.7
COc1cc2sc3ccc(-c4ccc(N(C)C)nc4)cc3c(=O)c2cc1OC,11.8,4.5,-7.0,.,.,-8.3,.,.,.
O=c1[nH]c(=O)n(CCc2ccc(F)cc2)c(O)c1C=NCc1ccc2c(c1)OCO2,-12.9,9.9,-1.1,8.0,90.3*,-2.3,17.4,-25.0,-13.8
CCN(C(=O)CSc1nnc(-c2cccc(F)c2)n1N)c1c(N)n(Cc2ccccc2)c(=O)[nH]c1=O,.,.,.,-7.3,2.4,-0.9,.,.,.
CCOC(=O)C1=C(C)Nc2nnnn2C1c1cccc(OC)c1OC (stereo unspecified),-19.5,-2.4,-0.5,0.0,+,-0.5,0.1,-34.2,-8.6
Cc1cccc(C)c1N=Cc1c(O)n(-c2nccs2)c(=O)c2ccccc12,-11.0,8.8,1.1,-3.7,-30.1,-1.2,.,.,.
Cc1cccc(C(=O)N[C@H](C(=O)Nc2nc3ccc(S(C)(=O)=O)cc3s2)C(C)C)c1,7.1,6.0,-0.2,-17.5,-1.3,-5.9,.,.,.
CCOC(=O)Cn1c(=NC(=O)c2cc(-c3cccs3)nc3ccccc23)sc2cc(S(N)(=O)=O)ccc21,12.3,14.4,18.6,-6.3,93.8*,26.1*,17.7,-23.5,5.2
Cc1nn(-c2ccccc2)c(N2CCCC2)c1/C=C1\N=C(c2ccc(F)cc2)OC1=O,-7.1,8.9,7.1,-8.3,80.7*,-1.1,-15.9,-11.7,-20.3
COc1ccc(N2CCN(C(=O)Cn3cnc4c3c(=O)n(C)c(=O)n4C)CC2)cc1,1.6,0.8,-6.3,-3.5,0.2,4.0,.,.,.
SMILES,ZTA counter,EBNA-1 inh,TPT1 inhibitor,dFosB act,Rpn11 inh,NR3A LBD binder,Rpn11 inh conf,MMP-2 counter,Thrombin FP
COc1cc(/C=C(\CCC(=O)O)c2nc3ccccc3s2)ccc1OCC(=O)Nc1c(Cl)cccc1Cl,.,.,.,-11.8,73.4*,4.9,27.4,-1.0,0.6
O=C(O)CC(NC(=O)C(c1ccccc1)c1ccccc1)c1cccc([N+](=O)[O-])c1 (stereo unspecified),-13.7,-4.0,3.1,2.6,1.5,0.8,.,.,.
CCOC(=O)c1cccc(-n2cccc2/C=C2\NC(=O)N(CC(=O)O)C2=O)c1,.,.,.,-8.0,0.5,1.6,.,.,.
Nc1c(N2CCCC2)cc(Cl)c2nonc12,11.5,12.1,-18.5,-14.3,8.6,-3.2,.,.,.
O=C(Nc1ccc2nc3n(c(=O)c2c1)CCCCC3)C(=O)N1CCN(c2ccccc2F)CC1,0.8,-0.2,-4.6,1.2,-2.6,0.4,.,.,.
CCOc1ccc2cc(C3CC(c4ccco4)=NN3S(C)(=O)=O)c(Cl)nc2c1 (stereo unspecified),-14.1,-2.2,0.0,-13.2,-4.3,-1.3,.,.,.
CCOC(=O)C(Cc1ccccc1)NC(=O)CCc1nnc2ccc(N3CCCC3)nn12 (stereo unspecified),14.2,1.8,3.2,-10.0,-4.6,-2.6,.,.,.
O=C(Nc1ccc2nn(-c3ccccc3)nc2c1)c1ccc(Br)o1,8.8,17.9,4.3,-8.4,44.9*,18.9*,34.8,38.3,-5.8
Cc1ccc(NC(=O)COC(=O)c2ccc(OC(F)F)cc2)cc1S(=O)(=O)N1CCCCC1,.,.,.,-7.5,0.3,1.1,.,.,.
O=C(COC(=O)c1ccc(S(=O)(=O)N2CCc3ccccc3C2)cc1)NC1CCS(=O)(=O)C1 (stereo unspecified),3.5,11.7,0.0,3.9,48.6*,1.9,-11.9,25.4,-22.4
Cc1noc(/C=C/c2ccco2)c1S(=O)(=O)N1CCC(C(=O)NC(C)c2ccccc2)CC1 (stereo unspecified),-3.7,-8.7,4.8,-3.9,52.3*,-6.2,0.5,-37.4,-1.9
Cc1sc2ccccc2c1CNC[C@H]1O[C@@H](n2cnc3c(N)ncnc32)[C@H](O)[C@@H]1O,.,.,.,-5.2,1.1,-0.1,.,.,.
O=C(Cc1cccs1)N1CCC(c2nc3c(nnn3Cc3ccccc3)c(=O)[nH]2)CC1,1.5,-1.2,1.2,-17.4,53.4*,-2.2,-5.2,-9.2,-9.2
Cc1cc(C)c2nc(N3C(=O)C(O)=C(C(=O)c4ccco4)C3c3ccco3)sc2c1 (stereo unspecified),16.7,14.3,5.4,-13.1,39.3*,-3.0,33.7,9.9,36.9
COc1ccc([N+](=O)[O-])c(O)c1C(C)=O,.,.,.,1.2,10.3,0.2,.,.,.
CCN(CC)C(=O)Cn1c(=O)n(-c2ccc(CC(=O)NCc3ccccc3)cc2)c(=O)c2sccc21,2.9,-0.9,-1.8,-11.4,2.9,0.4,.,.,.
